Shown are actives, neighbours in structure and some others; about 4.6% of the full set was active somewhere.
TRHR enhancer = allosterically enhances the human TRH receptor; P34981; TRHR cells, fluo-8 calcium fluorescence, EC20 TRH enhancement; enhancement, % at 2 µM; hit rate 0.66% among 360,000; AID 493056; in the data active = enhancement above about 30%
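Enhancer read-out: after compound pinning and an initial kinetic agonist-mode read, an EC20 of TRH (10 nM final) was injected and fluo-8 calcium signal (Ex 480/Em 530) followed at 1 s/cycle for 100 cycles in TRHR-expressing cells.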
D1 antagonist = antagonists of human D1 dopamine receptor | hit rate 3.2% among 360,000 | activity change, negative = inhibition, % at 10 µM | HEK293 TREx D1 cells, calcium flux, dopamine EC80; hits give low values; in the data active = activity change below about -30%
Target sequence (P21728 whole entry, looked up): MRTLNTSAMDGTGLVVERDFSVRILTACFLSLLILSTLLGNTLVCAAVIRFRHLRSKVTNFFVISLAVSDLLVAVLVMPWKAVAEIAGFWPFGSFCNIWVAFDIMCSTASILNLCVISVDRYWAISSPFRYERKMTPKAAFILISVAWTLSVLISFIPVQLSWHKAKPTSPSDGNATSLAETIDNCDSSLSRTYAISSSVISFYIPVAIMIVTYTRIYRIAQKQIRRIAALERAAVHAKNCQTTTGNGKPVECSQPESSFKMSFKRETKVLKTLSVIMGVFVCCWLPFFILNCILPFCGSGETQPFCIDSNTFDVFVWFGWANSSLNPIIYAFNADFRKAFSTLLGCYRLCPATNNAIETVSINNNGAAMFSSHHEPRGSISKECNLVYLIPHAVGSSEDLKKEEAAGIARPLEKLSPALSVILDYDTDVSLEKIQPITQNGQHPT
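Calcium flux readout: force-coupled, inducible Hek293 Trex D1 line, cells induced overnight at 30 C with tetracycline, dye-loaded 30–90 min at RT. Antagonism scored against EC80 dopamine challenge given 180 s after compound.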
TRHR agonist = TRH receptor (human) agonism; TRHR cells, calcium flux fluo-8, FDSS agonist mode; activation, % at 2 µM; hit rate 0.18% among 360,000; AID 493084
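Agonist-mode FDSS calcium read (Ex 480/Em 530, 1 s cycles) in 1536-well TRHR cells with fluo-8 dye, after 10-cycle baseline and 23 nL compound addition; TRH at EC20 (10 nM final) added afterwards for the enhancer phase.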
D1 PAM = enhances dopamine response at the human D1 receptor; P21728; hit rate 0.036% among 360,000; AID 504651; HEK293 TREx D1 cells, calcium flux, dopamine EC20 potentiation; potentiation, % at 10 µM; in the data active = potentiation above about 30%
D1 agonist = agonists of human D1 dopamine receptor; P21728; HEK293 T-REx D1 cells, calcium flux, agonist mode; activation, % at 2 µM; hit rate 1% among 360,000
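Agonism was scored from calcium flux recorded over 180 s (1 read/s) after pintool compound addition, following a 10-cycle baseline. Cells were inducible force-coupled HEK293 TREx D1, plated overnight at 30 C and loaded with no-wash calcium dye.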
Of the large screens only hits and unclear results are named; the others gave an inactive call; ! = not confirmed by another sample. Cut-off read from the data, not from the text of the source, unless noted: active = activation above about 30%; inactive = the rest.

COc1ccc(OC)c(NC(=O)c2c(NCc3ccc(C)o3)sc3c2CCC(C)C3)c1 (stereo unspecified)	none
O=C(OCCN=C1NS(=O)(=O)c2ccccc21)c1ccccc1	none
COC(=O)CC(NS(=O)(=O)c1cccs1)c1ccc2c(c1)OCO2 (stereo unspecified)	D1 antagonist -56
CC(=O)n1cc(/C=N/NC(=O)c2ccccc2O)c2ccccc21	none
O=S(=O)(c1cccc(F)c1)N1CCC(Oc2ccc(-n3cnnn3)cc2)CC1	D1 antagonist -30.2
O=C(CCNC(=O)c1ccc([N+](=O)[O-])cc1)Nc1ccc(F)cc1	D1 antagonist -38.9
CC1Sc2ccc(S(=O)(=O)N3CCC(C(=O)NCC(C)c4ccccc4)CC3)cc2NC1=O (stereo unspecified)	D1 antagonist -76
COCCNC(=O)c1ccc(CSc2nc3ccccc3s2)cc1	D1 antagonist -34
CC1CCCN(C(=O)CSCC(=O)Nc2nc(-c3cccs3)cs2)C1 (stereo unspecified)	D1 antagonist -84 (no result: D1 PAM)
COc1cccc(OC)c1OCCOc1ccc(C(=O)c2ccccc2)cc1	D1 antagonist -35
CCOc1cc(C2c3c(-c4cc(C)ccc4O)n[nH]c3C(=O)N2CCCOC(C)C)ccc1O (stereo unspecified)	none
COC(=O)c1ccc(NC(=O)n2ncc3c(C)cccc32)cc1	D1 antagonist -70
CCOc1ccc(NC(=O)[C@@H](c2ccccc2)N2Cc3ccccc3C2=O)cc1	none
Cc1cc(NC(=O)c2ccc(-c3ccccc3F)o2)no1	TRHR enhancer 37
CCC(=O)N1c2ccccc2CC1C(=O)NCCN1CCN(c2cccc(C(F)(F)F)c2)CC1 (stereo unspecified)	none
O=C(Cn1cncn1)N/N=C/c1ccccc1Cl	TRHR enhancer 32
O=C(N/N=C\c1ccc(-c2ccccc2[N+](=O)[O-])o1)C1COc2cc3ccccc3cc2O1 (stereo unspecified)	none
CCc1noc(C)c1C(=O)Oc1ccc(N(C)S(=O)(=O)c2ccc(C)cc2)cc1	none
O=C(Cc1ccccc1)N1CCN=C1SCc1cccc([N+](=O)[O-])c1	TRHR enhancer 31.3
O=S(=O)(c1cccs1)N1CCC(Cc2ccccc2)CC1	D1 antagonist -42
CCc1nc(SC)ncc1C(=O)N1CCN(c2cc(C)ccc2C)CC1	none
Cc1nn(CC(=O)NC(C)c2ccccc2)c(=O)c2cc3occc3n12 (stereo unspecified)	none
CCC(=O)OCCCNc1nc(-c2ccc(Cl)cc2)nc2ccccc12	none
CCN(CC)CCNC(=O)c1ccc(NC(=O)c2ccccc2-c2ccc(C(F)(F)F)cc2)cc1	D1 agonist 70
O=C1c2ccc(Oc3ccc([N+](=O)[O-])cc3)cc2C(=O)N1CCCO	D1 antagonist -37
O=C(O)c1ccc2c3c(cccc13)C(=O)N(c1ccccc1)C2=O	none
CCN(CC)c1ccc2cc(-c3nc(-c4ccccc4F)no3)c(=O)oc2c1	TRHR agonist 65, D1 agonist 204
CCOc1ccc(C(=O)CC(NCc2cccs2)C(=O)O)cc1 (stereo unspecified)	D1 antagonist -30
O=C(NC1=NCCS1)c1cc(-c2ccccc2)nn1-c1ccccc1	D1 antagonist -47
CCOc1ccc(NC(=O)CC2Nc3cccc4cccc(c34)NC2=O)cc1 (stereo unspecified)	none
CCc1nc2ccc(C(=O)Nc3cccc(C(C)=O)c3)cc2nc1CC	none
CCCc1c(NC(=O)Nc2ccc(F)cc2)cnn1-c1ccccc1	D1 antagonist -46
CN(C)S(=O)(=O)N1CCN(CC(O)COc2ccc3cc(Br)ccc3c2)CC1 (stereo unspecified)	D1 antagonist -49
N#CC(C(=O)NC1CCCCC1)c1nc2ccccc2nc1N1CCOCC1 (stereo unspecified)	none
Cc1ccc(C)c(N2CCN(S(=O)(=O)c3c(C(=O)N4CCC(C)CC4)c(C)n(C)c3C)CC2)c1	none
COc1nnc(-c2ccc(N3CCOCC3)c(NC(=O)c3ccco3)c2)c2ccccc12	D1 antagonist -92
Cc1nc(Nc2ccccc2)sc1C(=O)Nc1ccccc1	none
CN1CCN(c2ccc(Cl)cc2NC(=O)CN2C(=O)NC(C)(c3ccccc3)C2=O)CC1 (stereo unspecified)	none
O=C(Nc1ccccc1)c1ccccc1NC(=O)[C@H]1CCCC[C@H]1C(=O)O	none
Cc1csc2ncnc(NC3CCN(Cc4ccccc4)CC3)c12	D1 antagonist -33.3
CC(C)(C)c1cccc(Cn2nnc3ccccc32)c1O	D1 antagonist -43
CCOC(=O)N1CCC(NC(=O)c2cnn(-c3cccc(F)c3)c2-n2cccc2)CC1	none
COc1ccc(C=O)cc1Cn1cnc2c(cnn2C)c1=O	D1 antagonist -36.4
O=C1C(c2ccc(F)cc2)N(CCc2ccccc2)C(=O)CN1C1CCCCCC1 (stereo unspecified)	none
CCc1nn(CC(=O)NCc2cccc(OC)c2OC)c(=O)c2cc3occc3n12	none
CCOc1ccc(CCNC(=O)COC(=O)c2ccc(S(=O)(=O)N3CCCC3)cc2)cc1OCC	D1 antagonist -37.5
Cc1ccc2[nH]c(CSc3nnc(NC(=O)c4ccccc4F)s3)cc(=O)c2c1	D1 antagonist -32
Nc1cc(S(=O)(=O)N2CCOCC2)ccc1Oc1cccc(Br)c1	D1 antagonist -44
CCOc1cc(CNC2CCCC2)cc(Cl)c1OCc1ccc(F)cc1	D1 PAM 42.1, D1 agonist 101.6
COc1cccc(-c2ncc3ccccc3c2COC(=O)c2ccc(Br)cc2)c1	none (no result: D1 antagonist)
CCN(CC)CC(C)CNC(=O)c1cc(-c2ccc(Br)s2)nc2ccccc12 (stereo unspecified)	none
COc1ccc(-c2nc(SCC(=O)c3ccc(OC)c(Br)c3)n[nH]2)cc1	none
CCOc1ccc(-c2c(C(=O)N/N=C/c3ccc(C)cc3)nnn2-c2nonc2N)cc1	D1 agonist 44
CC(C)(C)OC(=O)N1CCC(c2c(C(=O)NCc3cccc(Cl)c3)cnn2-c2ccc(F)cc2)CC1	D1 antagonist -43
Cc1nc(SCCOc2ccc(F)cc2)c2ccccc2n1	D1 agonist 34
COc1ccc2nc(C)cc(NCc3ccc(F)cc3)c2c1	D1 agonist 85
O=c1[nH]c(-c2ccncc2)nc2ccccc12	none
CCc1ccc(CNc2ncc(-c3cccc(OC)c3)n2C)cc1	none
O=C(COC(=O)c1cccnc1Cl)NCCCc1ccccc1	none
CCc1ccc(CN(Cc2cn[nH]c2-c2ccc(OC)cc2)C(=O)Nc2cc(Cl)ccc2OC)cc1	D1 antagonist -62.4
Cc1nc(Nc2ccccc2Cl)sc1C(=O)Nc1ccccc1	none
CC(NC(=O)c1ccccc1Cl)C(=O)Nc1ccc2c(c1)OCO2 (stereo unspecified)	D1 antagonist -83
CCOC(=O)c1ccc(NC(=O)CCc2c(C)nc3c(-c4ccc(F)cc4)c(C)nn3c2C)cc1	none
O=c1oc2ccccc2cc1-c1cn2cc(Cc3ccccc3F)sc2n1	none
O=C(COC(=O)c1ccccc1Cl)Nc1nccs1	D1 agonist 45
O=C(O)c1cc(-c2ccc(Br)s2)nc2ccccc12	none

Assay outcomes from PubChem BioAssay.
